Source: PubChem BioAssay
TDP-43 tox inh: inhibitors of TDP-43 toxicity in yeast; Potency, µM (highest dose often 46.1 µM), most hits filed as activators; AID 1347073; yeast TDP-43 toxicity rescue, BacTiter-Glo growth, 24 h; actives 0.45% (n = 45,000); active = well fitted activation curve with a large enough effect; note: 0% is about no effect; nearly all actives have a fitted effect of over 55% in size
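TDP-43-expressing yeast, pregrown in raffinose, seeded at OD600 0.02 in galactose medium with compound for 24 hr at 30 deg C. Growth read by BacTiter-Glo luminescence, so rescue of toxicity appears as activation.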
The depositor's hits bear a star; i = inactive. Many of the other results were omitted from the sample, so hits are more common in it than they were. Potency is the fitted concentration of half-maximal effect.

SMILES | TDP-43 tox inh
Cc1ccc(S(=O)(=O)Nc2cc3c(cc2C)n(C)c(=O)c(=O)n3C)c(C)c1 | i
CCN(CC)S(=O)(=O)c1ccc2c(c1)N(CC(=O)Nc1ccccc1F)C(=O)C1CCCN21 (stereo not given) | i
COc1cccc(CC(=O)N2CCN(c3ccccc3[N+](=O)[O-])CC2)c1 | i
COC(=O)c1cc2oc3ccccc3c2n1CC(=O)Nc1ccc(F)c(Cl)c1 | i
Cc1nc2ccc(S(=O)(=O)NCC(=O)Nc3ccc(F)cc3F)cc2s1 | i
C=CCNC(=O)Nc1ccc2nc(C)sc2c1 | i
NC(=O)c1cccc(-c2coc3c(C(=O)NC4CCCCC4)cccc23)c1 | i
O=C(COC(=O)CCc1ccccc1)NCc1ccc2c(c1)OCO2 | i
CCOc1ccc(CN2C(=O)C(=O)c3cccc(C)c32)cc1OC | i
O=C(Nc1nc2c(F)cc(F)cc2s1)c1ccc2c(c1)OCCO2 | i
C=CCSc1nc(C)cc2c1C(=O)OC2 | 10µM*
COc1cc(/C=N/NC(=O)CN2CCOCC2)ccc1OCc1ccccc1 | i
Cc1ccc(NCc2cccn2-c2nnc(N3CCC(C(=O)NCc4ccc(F)cc4)CC3)s2)cc1 | i
O=C(NCCc1ccccc1)c1ccc(-c2cccnc2)c2ccoc12 | i
Cc1ccc(Cn2ccn(Cc3ccc(C)cc3)c(=O)c2=O)cc1 | i
Cc1ccc(-n2c(=O)c3c(cnn3C)n(Cc3ccc(Cl)cc3)c2=O)cc1 | i
CCCNS(=O)(=O)c1cc(-c2nnc3c4ccccc4c(C)nn23)ccc1OC | i
O=C(NNC(=S)NC(=O)c1ccc(F)cc1)c1cccnc1 | i
CCOc1ccc(CNC(=O)C2CCN(C(=O)c3sccc3-n3cccc3)CC2)cc1 | i
COc1cc(CNCc2ccco2)cc(OC)c1O | i
O=C(NNC(=S)NC(=O)c1cccc([N+](=O)[O-])c1)c1ccc(Br)cc1 | i
COc1ccc(-n2ncc3c2ncn2nc(-c4ccc(OC)c(OC)c4)nc32)cc1 | i
CC1CN(C(=O)C(Sc2ccccc2)c2ccccc2)CC(C)O1 (stereo not given) | i
Cc1ccc(-n2nc3cc(C)c(NC(=O)c4ccc(-c5ccccc5)o4)cc3n2)cc1 | i
COc1ccc(-c2csc(C(C)(O)c3cccc(F)c3)n2)cc1 (stereo not given) | 14µM*
SMILES | TDP-43 tox inh
CCc1nnc(NC(=O)c2ccc(COc3ccccc3Cl)o2)s1 | i
O=C(Nc1ccc(F)cc1)C(Cc1ccccc1)n1cccc1 (stereo not given) | 13µM*
Cc1cccc(N2CCN(C(=O)c3ccc4[nH]c(C)c(C)c4c3)CC2)c1C | i
O=C(Nc1ccc(N2CCCC2)cc1)c1cccc(-c2cc3ccccc3oc2=O)c1 | 22µM*
N#Cc1ccccc1Cn1c(=O)n(-c2ccc(F)c(Cl)c2)c(=O)c2sccc21 | i
CC(C)c1ccc(NC(=O)c2cc3c(s2)-c2ccccc2SC3)cc1 | i
COc1ccc(N2CCC(CNC(=S)Nc3cccc(C)c3)C2)cc1 (stereo not given) | 14µM*
CCc1ccccc1NC(=O)Cn1nnc(-c2nc(-c3ccncc3)no2)c1N | i
CCCCCOc1ccc(NC(=O)Cn2c(-c3cncs3)nc3ccccc32)cc1 | i
O=C(Nc1cccc(S(=O)(=O)Nc2ccc(Cl)cc2)c1)c1cc2c(s1)CCCC2 | i
COc1ccc(OC)c(CNC(=O)CCCn2c(=O)c3cccn3c3cccnc32)c1 | i
Cc1ccc(OCC(=O)N(Cc2ccc(Cl)cc2)Cc2ccco2)cc1C | i
COc1cccc(CNC(=O)CNS(=O)(=O)c2ccc3nc(C)sc3c2)c1 | i
Cc1cc(C)cc(C(=O)Nc2nc3ccccc3[nH]2)c1 | i
COc1ccc(C(C)(O)c2nc(-c3csc4ccccc34)cs2)cc1 (stereo not given) | 18µM*
Cc1cc(NC(=O)c2cccc([N+](=O)[O-])c2)n(-c2ccccc2)n1 | i
O=C(/C(=C\c1ccccc1)c1nc2ccccc2[nH]1)c1ccc(Cl)cc1 | i
CCn1c(-c2cc(-c3ccc(C)cc3)nc3ccccc23)n[nH]c1=S | i
COc1cc(/C=C/C(=O)O)ccc1OCc1ccc([N+](=O)[O-])cc1 | i
CCOc1ccc(NC(=O)C2=C(C)C(=O)OC23CCC(C)CC3)cc1 (stereo not given) | 13µM*
CCc1ccc(NCc2cccn2-c2nnc(N3CCCCCC3)s2)cc1 | i
CCOC(=O)c1oc2c(c1C)-c1nn(Cc3ccccc3Cl)cc1CC2 | i
O=C(c1cccs1)c1cn(CCOc2ccc(F)cc2)c2ccccc12 | i
Cc1ccccc1C(=O)Nc1sc2c(c1C(=O)NCc1ccco1)CCC(C(C)(C)C)C2 (stereo not given) | i
COc1cc(C(=O)NCc2ccc(-c3nc4ccccc4s3)cc2)cc(OC)c1OC | i
SMILES | TDP-43 tox inh
COc1ccccc1C1CC(c2cccs2)=NN1C(=O)CCC(=O)O (stereo not given) | i
COc1ccc(-c2csc(NC(=S)NC(=O)c3cccs3)n2)cc1OC | i
O=C(NCCC1=CCCCC1)c1ccc2c(c1)N(Cc1ccc(F)cc1)C(=O)c1ccccc1S2(=O)=O | i
O/N=C(/c1ccc(Cl)cc1)C1CC1c1ccccc1 (stereo not given) | 11µM*
O=S(=O)(NCCc1csc(-c2ccccc2)n1)c1ccc2c(c1)OCCO2 | 18µM*
CCOc1ccc(C(=O)Nc2ccc3oc(-c4ccc(C)cc4C)nc3c2)cc1Br | i
Cc1cc[n+](CC(=O)Nc2nc3ccccc3s2)cc1 | i
Cc1c(OCC(N)=O)ccc2c(-c3ccccc3)cc(=O)oc12 | i
Cc1ccc(N=c2c([N+](=O)[O-])nn(-c3ccc4c(c3)OCCO4)n2O)cc1F | i
Cc1ccc(CN2C(=O)c3ccccc3CC2(C)C(=O)NC2CCCCC2)cc1 (stereo not given) | i
COc1ccc(OC)c(CCNC(=O)C2=C(C)C(=O)OC23CCC(C)CC3)c1 (stereo not given) | i
O=C(Nc1ccc(N2CCOCC2)cc1)c1cc2c(s1)CCCCC2 | 16µM*
COC(=O)c1cc(Sc2cccc(Cl)c2Cl)ccn1 | 13µM*
CCN(CC)S(=O)(=O)c1nnc(NC(=O)COc2ccccc2F)s1 | i
Cc1nc2ccc(S(=O)(=O)N(C)CC(=O)Nc3ccc(C(C)C)cc3)cc2s1 | i
CCCCNC(=O)C1(C)CCCCN1C(=O)c1ccc(F)c(C)c1 (stereo not given) | i
CC(C)CC(=O)NC(=S)NNC(=O)c1ccc([N+](=O)[O-])cc1 | 11µM*
O=C(CSc1ccc([N+](=O)[O-])cn1)Nc1cc(C(F)(F)F)ccc1N1CCOCC1 | 13µM*
O=Cc1cn(CC(=O)N2CCCCC2)c2ccccc12 | i
COc1nc(Nc2cccc([N+](=O)[O-])c2)nc(OC)n1 | i
Cc1cc(C)c(S(=O)(=O)NCc2csc(-c3ccccc3)n2)c(C)c1 | 22µM*
O=C(Nc1ccc(C(=O)O)cc1)/C(=C/c1ccc2c(c1)OCO2)NC(=O)c1cccc(Br)c1 | i
CNC(CC(=O)c1ccc([N+](=O)[O-])cc1)C(Cl)(Cl)Cl (stereo not given) | i
O=C(O)c1ccc(C2Nc3ccccc3-c3nnc(SCc4ccc(Cl)cc4)nc3O2)cc1 (stereo not given) | i
Cc1cc(C)c(NC(=O)C2CCN(c3nc4ccccc4n4cccc34)CC2)c(C)c1 | i
Cc1ccc(-c2nn3c(-c4ccccc4)nnc3c3ccccc23)cc1 | i
Cc1ccc(-n2c(C)cc(/C=N/NC(N)=S)c2C)cc1 | 14µM*
O=C(COC(=O)c1c2ccccc2cc2ccccc12)NCC(F)(F)F | 22µM*
